Several values for one entry are separate records, joined by “and”; a condition that tells them apart may be missing. Equal values may be shown once. Inconclusive results are not listed. Activity calls are given as the source filed them. The call rests on the fitted dose curve.
Experiment: qHTS Assay for Lipid Storage Modulators (AID 1519); on activity change, negative = inhibition: on the % scale 0 is the no-effect control and ±100 the full control effect
Details: Drosophila S3 cells, BODIPY lipid droplet/cell ratio, laser cytometry; at 57.5 µM (top of the series); cells loaded with oleic acid
Outline: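 Cells seeded at 5,000 per well were treated with compounds over a concentration series and loaded with oleic acid (400 uM, as added). Lipid droplet fluorescence (488 nm excitation, 500-530 nm channel) was read by laser-scanning cytometry and normalized to 20 uM Triacsin C.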
With `CNC(C)C(O)c1ccccc1` (stereo unspecified) the activity change, negative = inhibition was 8.05% (inactive).
In the case of `COc1cc(CNC(=O)CCCC/C=C/C(C)C)ccc1O`, the activity change, negative = inhibition was -5.1% (inactive) and 0.692% (inactive).
For `CC(=O)OC1C[C@H](O[C@@H]2C(O)C[C@H](O[C@@H]3C(O)C[C@@H](OC4CC[C@]5(C)C(CCC6C5CC(O)[C@@]5(C)C(C7=CC(=O)OC7)CC[C@@]65O)C4)OC3C)OC2C)O[C@H](C)[C@H]1O[C@H]1OC(CO)C(O)C(O)C1O` (stereo partly specified), the activity change, negative = inhibition was 1.49% (inactive).

Same assay, conditions: Drosophila S3 cells, BODIPY lipid droplet/cell ratio, laser cytometry; measured here: cell count channel max response; cells loaded with oleic acid
With `CNC(C)C(O)c1ccccc1` (stereo unspecified) the max response was 10.2%.
For `COc1cc(CNC(=O)CCCC/C=C/C(C)C)ccc1O`, the max response was -0.801% and 21.3%.
For `CC(=O)OC1C[C@H](O[C@@H]2C(O)C[C@H](O[C@@H]3C(O)C[C@@H](OC4CC[C@]5(C)C(CCC6C5CC(O)[C@@]5(C)C(C7=CC(=O)OC7)CC[C@@]65O)C4)OC3C)OC2C)O[C@H](C)[C@H]1O[C@H]1OC(CO)C(O)C(O)C1O` (stereo partly specified), the max response was 20.6%.

Same assay, conditions: Drosophila S3 cells, BODIPY lipid droplet/cell ratio, laser cytometry; measured here: lipid channel max response; cells loaded with oleic acid
In the case of `CNC(C)C(O)c1ccccc1` (stereo unspecified), the max response was 21.8%.
For `COc1cc(CNC(=O)CCCC/C=C/C(C)C)ccc1O`, the max response was -2.34% and 21.8%.
With `CC(=O)OC1C[C@H](O[C@@H]2C(O)C[C@H](O[C@@H]3C(O)C[C@@H](OC4CC[C@]5(C)C(CCC6C5CC(O)[C@@]5(C)C(C7=CC(=O)OC7)CC[C@@]65O)C4)OC3C)OC2C)O[C@H](C)[C@H]1O[C@H]1OC(CO)C(O)C(O)C1O` (stereo partly specified) the max response was 24.4%.

Experiment: Primary qHTS for inhibitors of SARS-S pseudo-typed particle cell entry (AID 1479145); further: nearly all actives have a fitted effect of over 45% in size; further: potency means the concentration at half of the fitted maximal effect; on activity change, negative = inhibition: on the % scale 0 is the no-effect control and ±100 the full control effect
Details: SARS-S pseudotyped particle cell entry, luciferase reporter; series mostly up to 57.1 µM
With `C(=C\c1ccncc1)/c1ccccc1` the Potency was “inactive”.
In the case of `Nc1nc(NC2CC2)c2ncn([C@H]3C=C[C@@H](CO)C3)c2n1`, the Potency was “inactive”.
In the case of `CN(C)C/C=C/C(=O)Nc1cc2c(Nc3ccc(F)c(Cl)c3)ncnc2cc1OC1CCOC1` (stereo unspecified), the Potency was 10000 nM (active).
In the case of `CO[C@H](C(=O)[C@@H](O)[C@@H](C)O)C1Cc2cc3cc(O[C@H]4C[C@@H](O[C@H]5C[C@@H](O)[C@H](O)[C@@H](C)O5)[C@@H](O)[C@@H](C)O4)c(C)c(O)c3c(O)c2C(=O)[C@H]1O[C@H]1C[C@@H](O[C@H]2C[C@@H](O[C@H]3C[C@](C)(O)[C@H](O)[C@@H](C)O3)[C@H](O)[C@@H](C)O2)[C@H](O)[C@@H](C)O1` (stereo partly specified), the Potency was 3550 nM (active).
In the case of `C/C(O)=C(\C#N)C(=O)Nc1ccc(C(F)(F)F)cc1`, the Potency was “inactive”.
With `C[C@H]1O[C@@H](O[C@H]2[C@@H](O)C[C@H](O[C@H]3[C@@H](O)C[C@H](O[C@H]4CC[C@@]5(C)[C@H](CC[C@@H]6[C@@H]5C[C@@H](O)[C@]5(C)[C@@H](C7=CC(=O)OC7)CC[C@]65O)C4)O[C@@H]3C)O[C@@H]2C)C[C@H](O)[C@@H]1O` the Potency was “inactive”.
In the case of `CC(C)C[C@H](NC(=O)CNC(=O)c1cc(Cl)ccc1Cl)B1OC(=O)C(CC(=O)O)(CC(=O)O)O1`, the Potency was “inactive”.
For `CCc1cc2c(cc1CC)CC(NC[C@H](O)c1ccc(O)c3[nH]c(=O)ccc13)C2`, the Potency was “inactive”.
In the case of `CCCCCCCCC=CCCCCCCCC(=O)NCCOC(=O)CC(C(=O)O)S(=O)(=O)O` (stereo unspecified), the Potency was “inactive”.
With `COc1ccc2c(c1)OC(C)(C)C(c1ccccc1)C2c1ccc(OCCN2CCCC2)cc1` (stereo unspecified) the Potency was “inactive”.
With `COc1cc2c(cc1O)CCN[C@]21CS[C@@H]2c3c(OC(C)=O)c(C)c4c(c3[C@H](COC1=O)N1[C@@H]2[C@H]2c3c(cc(C)c(OC)c3O)C[C@@H]([C@@H]1O)N2C)OCO4` the activity change, negative = inhibition was -93.9% [at 11.4 µM] (inactive).
For `CC1(S(=O)(=O)O)CC(=O)c2ccccc2C1=O` (stereo unspecified), the Potency was “inactive”.
In the case of `CO[C@H]1C[C@@H]2CC[C@@H](C)[C@@](O)(O2)C(=O)C(=O)N2CCCC[C@H]2C(=O)O[C@H]([C@@H](C)C[C@@H]2CC[C@@H](O)[C@H](OC)C2)CC(=O)[C@H](C)/C=C(\C)[C@@H](O)[C@@H](OC)C(=O)[C@H](C)C[C@H](C)/C=C/C=C/C=C/1C`, the Potency was “inactive”.
In the case of `CC[C@@]1(O)C(=O)OCc2c1cc1n(c2=O)Cc2cc3c([N+](=O)[O-])cccc3nc2-1`, the Potency was “inactive”.
In the case of `CC(=O)OC1CC(OC2C(O)CC(OC3C(O)CC(OC4CCC5(C)C(CCC6C5CCC5(C)C(C7=CC(=O)OC7)CCC65O)C4)OC3C)OC2C)OC(C)C1O` (stereo unspecified), the Potency was “inactive”.
In the case of `CC(=O)OC1C[C@H](O[C@@H]2C(O)C[C@H](O[C@@H]3C(O)C[C@@H](OC4CC[C@]5(C)C(CCC6C5CC(O)[C@@]5(C)C(C7=CC(=O)OC7)CC[C@@]65O)C4)OC3C)OC2C)O[C@H](C)[C@H]1O[C@H]1OC(CO)C(O)C(O)C1O` (stereo partly specified), the Potency was 794 nM (active).
In the case of `COc1cc([C@@H]2c3cc4c(cc3C(O[C@@H]3O[C@@H]5CO[C@@H](c6cccs6)OC5[C@H](O)[C@H]3O)C3COC(=O)[C@@H]32)OCO4)cc(OC)c1O` (stereo partly specified), the Potency was 1000 nM (active).
